Screening results: PubChem BioAssay, The Scripps Research Institute Molecular Screening Center
Sampled rows, rich in hits. Any-hit rate of the full collection: about 4.8%.
hgDAF12 agonist: activates the H. glycines DAF-12 receptor ligand-binding domain | HEK293 GAL4-hgDAF12 UAS-luciferase reporter, agonist luminescence; normalized to butyrate control | activation, % at 6.8 µM | actives 1.8% (n = 370,000);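 active means activation above a cutoff set at the mean of all screened compounds plus 3 SD, cut at about 10% in these data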;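 further: 0% = DMSO wells and 100% = sodium butyrate wells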
DAX1 inh-1: inhibitors of DAX1 repression of SF-1 activated StAR promoter | actives 1.1% (n = 370,000) | HEK293T StAR-luciferase reporter, SF-1/DAX-1 repression relief | inhibition, % at 6.8 µM | AID 652010;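 active means inhibition above the mean over all tested compounds plus 3 SD, cut at about 3.6% in these data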;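 further: 0% = DAX-1 cells with DMSO and 100% = cells lacking DAX-1 with DMSO; higher inhibition means more luminescence from relief of DAX-1 repression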
ssDAF-12 act: S. stercoralis DAF-12 activation, primary screen; HEK293 ssDAF-12/GRIP1 lit1-tk-luc reporter, luminescence; % of 3 µM dafachronic acid response; activation, % at 6.8 µM; actives 1% (n = 370,000);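 active means activation above the mean over all tested compounds plus 3 SD, cut at about 0.9% in these data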;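 further: 0% = DMSO-only wells and 100% = 3 µM delta7-dafachronic acid wells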
SMARCA2 act: increases SMARCA2 function in MMTV reporter cells; MG213 cells, MMTV-luciferase reporter, dexamethasone, overnight; activation, % at 9.1 µM; actives 1% (n = 370,000); in the data active means activation above about 7.8%;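 further: 0% = vehicle wells and 100% = reference activator wells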
DAX1 inh-2: NR0B1 (DAX1) inhibition; HEK293 Gal4-DAX1 luciferase reporter, luminescence; actives 0.99% (n = 340,000); inhibition, % at 6.75 µM; P51843;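 active means inhibition above the mean over all tested compounds plus 3 SD, cut at about 4.2% in these data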;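 further: 0% = DAX1-transfected cells with DMSO and 100% = empty-vector control cells with DMSO; inhibition shows as a rise in luminescence from relieved DAX1 repression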
Target sequence (P51843 207-470 limits assumed): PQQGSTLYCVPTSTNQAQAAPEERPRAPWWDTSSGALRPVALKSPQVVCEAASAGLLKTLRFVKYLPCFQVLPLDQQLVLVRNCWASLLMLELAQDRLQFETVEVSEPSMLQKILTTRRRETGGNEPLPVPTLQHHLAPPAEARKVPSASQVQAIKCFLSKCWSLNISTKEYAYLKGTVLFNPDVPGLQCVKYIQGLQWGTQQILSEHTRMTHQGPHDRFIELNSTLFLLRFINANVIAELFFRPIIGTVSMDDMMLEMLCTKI
hcDAF-12 act: H. contortus DAF-12 activation, primary screen. actives 1.4% (n = 370,000). HEK293 hcDAF-12 lit1-tk-luc reporter, luminescence; 0% DMSO, 100% Δ7-dafachronic acid. activation, % at 6.8 µM;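 active means activation above the mean of all tested compounds plus 3 SD, cut at about 5.5% in these data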;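 further: 100% = response to 3 µM Δ7-dafachronic acid high control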
SMARCA2 act conf: SMARCA2 activation, confirmation screen; AID 652260; activation, % at 9.1 µM; shares compounds with SMARCA2 act; MG213 cells, MMTV-luciferase with dexamethasone, luminescence, overnight; MG213 cells expressing E1A, Rb sequestered; DMSO wells 0%, reference activator 100%; actives 30% (n = 3,500);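 active means activation above its plate's cutoff, the mean activation of tested wells plus 3 SD, cut at about 7.9% in these data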
GAL4-VP16 Luc: activates GAL4-VP16 luciferase, flagging SMARCA2 activator hits | shares compounds with SMARCA2 act | HEK293 GAL4-VP16 pG5luc reporter, luciferase luminescence; scaled: DMSO wells 0%, SAHA wells 100% | activation, % at 9.1 µM | actives 41% (n = 3,500);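 active means activation above the solvent-only control well mean plus 3 SD, averaged across control plates, cut at about 5.2% in these data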
Numbers without * were called inactive.

Results for Cc1cccc(C)c1NC(=O)c1c[nH]c2ccccc12 ?
hgDAF12 agonist: 7; DAX1 inh-1: 1; ssDAF-12 act: -1; SMARCA2 act: 13*; DAX1 inh-2: 1; hcDAF-12 act: 6.2*; SMARCA2 act conf: 8.7*; GAL4-VP16 Luc: 9.4*

How did COc1ccc(CC(=O)Nc2c3c(nn2-c2ccccc2C)CS(=O)C3)cc1 (configuration not stated) do in these assays?
hgDAF12 agonist: 0; DAX1 inh-1: 0; ssDAF-12 act: -1; SMARCA2 act: 8.7*; DAX1 inh-2: 1; hcDAF-12 act: -1; SMARCA2 act conf: -2; GAL4-VP16 Luc: 0

How did NC(=O)CC1C(=O)N(c2ccccc2)C(=S)N1NC(=O)c1ccc(Br)cc1 (configuration not stated) do in these assays?
hgDAF12 agonist: 9; DAX1 inh-1: 1; ssDAF-12 act: -1; SMARCA2 act: 7; DAX1 inh-2: 0; hcDAF-12 act: 0

Results for O=C(O)C1C(C(=O)Nc2ccc(Cl)cc2)C2C=CC1C21CC1 (configuration not stated) ?
hgDAF12 agonist: 1; DAX1 inh-1: 1; ssDAF-12 act: -1; SMARCA2 act: 8.7*; DAX1 inh-2: 1; hcDAF-12 act: 0; SMARCA2 act conf: -1; GAL4-VP16 Luc: 3

How did C=CCN1C(=O)/C(=C/c2ccc(O)cc2)S/C1=N/c1nccs1 do in these assays?
hgDAF12 agonist: -2; DAX1 inh-1: -2; ssDAF-12 act: -2; SMARCA2 act: 0; DAX1 inh-2: -1; hcDAF-12 act: 0

How did O=C(Nc1nc2ccsc2c(=O)s1)c1ccc(Cl)cc1 do in these assays?
hgDAF12 agonist: 9; DAX1 inh-1: 2; ssDAF-12 act: 0.9*; SMARCA2 act: 14*; DAX1 inh-2: 5.8*; hcDAF-12 act: 5; SMARCA2 act conf: 10*; GAL4-VP16 Luc: 9.1*

Results for CC(C)Oc1ccc(C(=O)Nc2ncn[nH]2)cc1 ?
hgDAF12 agonist: 6; DAX1 inh-1: 0; ssDAF-12 act: -1; SMARCA2 act: 1; DAX1 inh-2: 2; hcDAF-12 act: 2

How did COC(=O)Nc1ccc2ncn(C)c(=O)c2c1 do in these assays?
hgDAF12 agonist: 0; DAX1 inh-1: 1; ssDAF-12 act: -1; SMARCA2 act: 9.9*; DAX1 inh-2: 4; hcDAF-12 act: -1; SMARCA2 act conf: -2; GAL4-VP16 Luc: 0

How did COC(=O)[C@]12C[C@H](CC(=O)N3CCC(c4ccccc4)CC3)C(=O)N(Cc3ccco3)C1=C[C@H](COCc1ccccc1)O[C@@H]2C do in these assays?
hgDAF12 agonist: -1; DAX1 inh-1: -1; ssDAF-12 act: -2; SMARCA2 act: 3; hcDAF-12 act: -4

Results for CC(C)CCn1c(Sc2nc3ccccc3o2)nc2c1c(=O)[nH]c(=O)n2C ?
hgDAF12 agonist: 6; DAX1 inh-1: 0; ssDAF-12 act: -1; SMARCA2 act: 8.1*; DAX1 inh-2: 1; hcDAF-12 act: -2; SMARCA2 act conf: 2; GAL4-VP16 Luc: 5

How did O=C(CNC(=O)OCc1ccccc1)NC1CCCCCC1 do in these assays?
hgDAF12 agonist: 4; DAX1 inh-1: 1; ssDAF-12 act: -1; SMARCA2 act: -1; DAX1 inh-2: 0; hcDAF-12 act: -2

Results for COc1ccc(NC(=O)CCNC(=O)N2CC(=O)Nc3ccccc32)cc1 ?
hgDAF12 agonist: 3; DAX1 inh-1: 1; ssDAF-12 act: -1; SMARCA2 act: -2; DAX1 inh-2: 1; hcDAF-12 act: 0

Results for COc1cc(OC)cc(C(=O)N[C@H](C(=O)NC23CC4CC(CC(C4)C2)C3)C(C)C)c1 ?
hgDAF12 agonist: -1; DAX1 inh-1: -1; ssDAF-12 act: -1; SMARCA2 act: 9.9*; DAX1 inh-2: 0; hcDAF-12 act: -2; SMARCA2 act conf: 1; GAL4-VP16 Luc: 0

What do the screens show for `COc1ccc(C(CNC(=O)c2cccc(S(=O)(=O)N3CCOCC3)c2)N2CCCC2)cc1` (configuration not stated)?
hgDAF12 agonist: 0; DAX1 inh-1: 2; ssDAF-12 act: -1; SMARCA2 act: -2; DAX1 inh-2: 0; hcDAF-12 act: 2

How did COc1cccc(CNC(=O)C2C3C=CC4(CN(Cc5ccccc5)C(=O)C24)O3)c1OC (configuration not stated) do in these assays?
hgDAF12 agonist: -2; DAX1 inh-1: 0; ssDAF-12 act: -1; SMARCA2 act: -5; hcDAF-12 act: -3

How did O=C(CN1C(=O)CSc2ccccc21)NC1CCCC1 do in these assays?
hgDAF12 agonist: 0; DAX1 inh-1: 0; ssDAF-12 act: -1; SMARCA2 act: 8.3*; DAX1 inh-2: 0; hcDAF-12 act: -2; SMARCA2 act conf: 0; GAL4-VP16 Luc: 0

Results for Brc1ccccc1-n1nnc(-c2nccs2)n1 ?
hgDAF12 agonist: 10; DAX1 inh-1: 3; ssDAF-12 act: 0; SMARCA2 act: 8.3*; DAX1 inh-2: 3; hcDAF-12 act: 5; SMARCA2 act conf: 8; GAL4-VP16 Luc: 16*

What do the screens show for `CN(C(=O)c1ccc(F)cc1)c1ccccc1C(=O)NCc1ccccc1`?
hgDAF12 agonist: -3; DAX1 inh-1: -2; ssDAF-12 act: -1; SMARCA2 act: -2; DAX1 inh-2: 0; hcDAF-12 act: 0

Results for CCC(=O)NCCCCCCNC(=O)CC ?
hgDAF12 agonist: 3; DAX1 inh-1: 1; ssDAF-12 act: -2; SMARCA2 act: 1; DAX1 inh-2: -1; hcDAF-12 act: -1

What do the screens show for `Cc1ccc(S(=O)(=O)CCC(=O)N(CCCN2CCOCC2)c2nc3ccccc3s2)cc1`?
hgDAF12 agonist: 6; DAX1 inh-1: 3; ssDAF-12 act: 0; SMARCA2 act: 2; DAX1 inh-2: 1; hcDAF-12 act: 3

How did O=C(Nc1cc(Br)ccc1O)c1cc(-c2cccs2)on1 do in these assays?
hgDAF12 agonist: 5; DAX1 inh-1: 0; ssDAF-12 act: 0; SMARCA2 act: 9.8*; DAX1 inh-2: 1; hcDAF-12 act: 2; SMARCA2 act conf: 8; GAL4-VP16 Luc: 4

Results for COC(=O)[C@]12C[C@H](CC(=O)N3CCOCC3)C(=O)N(Cc3ccccc3)C1=C[C@H](C(C)(C)C)O[C@@H]2C ?
hgDAF12 agonist: -1; DAX1 inh-1: -1; ssDAF-12 act: -1; SMARCA2 act: -6; hcDAF-12 act: 0

How did Cc1ccc(NCCC(=O)c2cccc([N+](=O)[O-])c2)cc1 do in these assays?
hgDAF12 agonist: 4; DAX1 inh-1: 0; ssDAF-12 act: -1; SMARCA2 act: 9.4*; DAX1 inh-2: -1; hcDAF-12 act: 1; SMARCA2 act conf: 8.0*; GAL4-VP16 Luc: 1

Results for CC(=O)Nc1ccc(C(CCCc2ccccc2)C2=CCCCC2)cc1 (configuration not stated) ?
hgDAF12 agonist: 4; DAX1 inh-1: -1; ssDAF-12 act: -1; SMARCA2 act: -3; hcDAF-12 act: -2
